Experimental findings from PubChem BioAssay (Tox21) are described below.

The structures appear in SMILES notation. Results filed as inconclusive are left out. A call without a number means that no potency is given here. Activity calls are given as the source filed them. Calls come from the whole dose curve; as a rule, active = well fitted activation curve with a large enough effect; inconclusive = small, poorly fitted or top-dose-only effect; inactive = flat fitted curve, though single readings scatter.
Potency is the fitted concentration of half-maximal effect.

The experiment can be described thus: qHTS assay to identify small molecule phospholipidosis (PLD) inducers (AID 1259344). As to conditions: HepG2 phospholipidosis, LipidTOX Red imaging, 24 h; series mostly up to 38.3 µM. The text has this:
National Center for Advancing Translational Sciences [NCATS]
Drug-induced Phospholipidosis (PLD) caused by cationic amphiphilic drugs is characterized by the appearance of unicentric or multicentric-lamellar bodies when viewed under electron microscope. Electron microscopy is the gold standard method for PLD detection, however, this method is time-consuming and labor intensive, making it unsuitable for evaluating a large set of compounds. A cell-based phospholipidosis assay has been developed using the LipidTox reagent in HepG2 cells and miniaturized into a 1536-well plate format. Drug induced phospholipid accumulation is stained with the LipidTox dyes in red color which then is determined using an automated high content screening system.
HepG2 cells are dispensed at 900 cells/3 uL/well into Collagen I-coated 1536-well black-wall/clear-bottom assay plates (Greiner Bio-One, Monroe, NC) using the Multidrop Combi 8 channel dispenser (Thermo Fisher, Waltham, MA, USA). The assay plates are incubated at 37 C for 4 hours to allow the cell attachment. 3 uL of 1:500 LipidTOX Red dye is added using the dispenser, and then 23 nL compounds are added via a Wako Pintool station (Wako Automation, San Diego, CA). Amiodarone, a known PLD inducer, was used as a positive control and DMSO was used as a negative control. The assay plates were then incubated at 37 C for 24 hours.
For fixations, 4 uL of 8% paraformaldehyde fixative solution containing 10 ug/mL Hoechst 33342 in Dulbecco's phosphate-buffered saline (DPBS) is added using a Kalypsys washer/dispenser (Kalypsys, San Diego, CA, USA). After incubation at room temperature for 30 min, the assay plates are washed once with DPBS using a Kalypsys washer/dispenser. The assay plates are then sealed and stored at 4 C before imaging. The fluorescence intensities (595 nm excitation, 615 nm emission for LipidTOX; 352 nm excitation, 461 nm emission for Hoechst 33342) are measured using an ImageXpress Micro Widefield High Content Screening System (Molecular Devices, Sunnyvale, CA, USA) with a 20x Plan Fluor objective. Images are acquired for one site in each well and analyzed with the MetaXpress software (Molecular Devices) using the Transfluor module. Several algorithmic outputs, such as pit count per well, pit count per cell, pit integrated intensity per well, and pit integrated intensity per cell, are used for quantitative image analysis for PLD.
Regarding `Oc1c(Br)cc(Br)c2cccnc12`, the Potency entry is “inactive”.
Consider `CCN1CCN(c2cc(-c3ccc(F)cc3)c3c(n2)CCCCCC3)CC1`, for which the PLD induction was 12.7% [at 7.66 µM] (inactive).
On to `C[n+]1c2cc(N)ccc2cc2ccc(N)cc21` (tested in a mixture with another compound), for which the Potency result is “inactive”.
On the same count and under the same terms, with `CC(=O)Nc1ccc(O)cc1` the entry was “inactive”; with `O[C@@H](c1cc(C(F)(F)F)nc2c(C(F)(F)F)cccc12)[C@H]1CCCCN1`, “inactive”.
Same read-out and setting: as for `Clc1ccccc1CN1CCc2sccc2C1`, the entry is “inactive”.
`Nc1ccc2cc3ccc(N)cc3nc2c1`: the Potency result is “inactive”.
Take `CCCSS/C(CCO)=C(\C)N(C=O)Cc1cnc(C)nc1N`: the Potency result was “inactive”.
On the same count and under the same terms, with `CCCCNc1c(C(=O)OCC)c(C)nc2c1cnn2CC` the entry was “inactive”; with `CCN(CC)CCOC(=O)C1(C2CCCCC2)CCCCC1`, “inactive”.
Consider `Cc1cc2c(C(C)C)c(O)c(O)c(C=O)c2c(O)c1-c1c(C)cc2c(C(C)C)c(O)c(O)c(C=O)c2c1O`, for which the Potency entry was “inactive”.
On the same count and under the same terms, with `CC1=C(/C=C/C(C)=C/C=C/C(C)=C/C(=O)Nc2ccc(O)cc2)C(C)(C)CCC1` the entry was “inactive”.
The same measure, in the same setting: as for `CN1[C@@H]2CC[C@H]1CC(OC(=O)C(CO)c1ccccc1)C2` (stereo not given in full), the entry is “inactive”; as for `Cc1cn[nH]c1`, “inactive”.
Take `NC(=O)C(=O)N/N=C/c1ccc([N+](=O)[O-])o1`: the Potency result is “inactive”.
As to `O=C1OC(OC(=O)c2cccnc2Nc2cccc(C(F)(F)F)c2)c2ccccc21` (stereo not given), the Potency entry was “inactive”.
Same read-out and setting: with `CCN(CC)CCOc1ccc(C(O)(Cc2ccc(Cl)cc2)c2ccc(C)cc2)cc1` (stereo not given) the entry was “inactive”; with `O=C(NO)c1ccccc1`, “inactive”.
Still for that read-out and setting: with `Nc1ncnc2c1ncn2[C@@H]1O[C@H](COP(=O)(O)O)[C@@H](O)[C@H]1O` the entry was “inactive”; with `CNC(=O)c1cc(Oc2ccc(NC(=O)Nc3ccc(Cl)c(C(F)(F)F)c3)cc2)ccn1`, “inactive”.
In the case of `C[C@@]12C(=O)OC(=O)[C@]1(C)C1CCC2O1`, the Potency entry was “inactive”.
On the same count and under the same terms, as for `N[C@@H](CSSC[C@H](N)C(=O)O)C(=O)O`, the entry is “inactive”; as for `COc1cc(C=C2CCC/C(=C\c3ccc(O)c(OC)c3)C2=O)ccc1O`, “inactive”.
`C[C@H]1O[C@@H](O[C@H]2[C@@H](O)C[C@H](O[C@H]3[C@@H](O)C[C@H](O[C@H]4CC[C@@]5(C)[C@H](CC[C@@H]6[C@@H]5C[C@@H](O)[C@]5(C)[C@@H](C7=CC(=O)OC7)CC[C@]65O)C4)O[C@@H]3C)O[C@@H]2C)C[C@H](O)[C@@H]1O`: the Potency was 11.2 µM (active).
For the compound `Clc1ccc(C(Cn2ccnc2)OCc2ccsc2Cl)c(Cl)c1` (stereo not given), the Potency entry was “inactive”.
On the same count and under the same terms, with `CSc1ccc2c(c1)N(CCC1CCCCN1C)c1ccccc1S2` (stereo not given) the entry was “inactive”.
As for `CN(Cc1cc(Br)cc(Br)c1N)C1CCCCC1`, the Potency entry was “inactive”.
Same read-out and setting: with `O=C1c2c(O)ccc(O)c2C(=O)c2c(NCCNCCO)ccc(NCCNCCO)c21` the entry was “inactive”; with `CCN(CC)CCSC(=O)C(c1ccccc1)c1ccccc1`, “inactive”.
Regarding `O=C(O)Cc1ccc(OCCNC[C@H](O)c2ccccc2)cc1`, the Potency result is “inactive”.
Regarding `CN(C)c1ccc(N=NS(=O)(=O)O)cc1`, the Potency result is “inactive”.
As for `CCCCCCCC/C=C\CCCCCCCC(=O)NCc1ccc(O)c(OC)c1`, the Potency result was “inactive”.
Still for that read-out and setting: with `CC(=O)Oc1ccc(C2(c3ccc(OC(C)=O)cc3)C(=O)Nc3ccccc32)cc1` the entry was “inactive”; with `COc1ccccc1OCCNCC(O)COc1cccc2[nH]c3ccccc3c12` (stereo not given), “inactive”.
On the same count and under the same terms, as for `CCCCCCCCCCCCCCNCCO`, the entry is “inactive”; as for `O=C(O)CCn1c2c(c3ccccc31)C[C@H](NS(=O)(=O)c1ccc(F)cc1)CC2`, “inactive”; as for `CC(C)OC(=O)c1cc(C(=O)OC(C)C)cc([N+](=O)[O-])c1`, “inactive”.
As to `C/C=C/C=N/NC(=O)c1ccncc1`, the Potency entry is “inactive”.
On the same count and under the same terms, as for `NCCCC(O)(P(=O)(O)O)P(=O)(O)O`, the entry is “inactive”.
On the same count and under the same terms, as for `Clc1ccc(C(Cn2ccnc2)OCc2c(Cl)cccc2Cl)c(Cl)c1` (stereo not given), the entry is “inactive”.
